Measurements published in the supplement of paper PMC11732987, “Enantioselective OTUD7B fragment discovery through chemoproteomics screening and high-throughput optimisation” (Communications Chemistry, 2025).

What was measured:
Test in all cases: log2 ratio of Biotin-Ahx-Ub-VS probe labelling (fragment/DMSO); higher = less target engagement (more negative = stronger competition), active = hit call of the paper (q ≤ 0.05, log2 ratio ≤ -1)
Details in all cases: compound concentration: 200 uM; treatment time: 3 h
USP19 = target: T1, USP19 (UniProt O94966)
T1 sequence (whole entry): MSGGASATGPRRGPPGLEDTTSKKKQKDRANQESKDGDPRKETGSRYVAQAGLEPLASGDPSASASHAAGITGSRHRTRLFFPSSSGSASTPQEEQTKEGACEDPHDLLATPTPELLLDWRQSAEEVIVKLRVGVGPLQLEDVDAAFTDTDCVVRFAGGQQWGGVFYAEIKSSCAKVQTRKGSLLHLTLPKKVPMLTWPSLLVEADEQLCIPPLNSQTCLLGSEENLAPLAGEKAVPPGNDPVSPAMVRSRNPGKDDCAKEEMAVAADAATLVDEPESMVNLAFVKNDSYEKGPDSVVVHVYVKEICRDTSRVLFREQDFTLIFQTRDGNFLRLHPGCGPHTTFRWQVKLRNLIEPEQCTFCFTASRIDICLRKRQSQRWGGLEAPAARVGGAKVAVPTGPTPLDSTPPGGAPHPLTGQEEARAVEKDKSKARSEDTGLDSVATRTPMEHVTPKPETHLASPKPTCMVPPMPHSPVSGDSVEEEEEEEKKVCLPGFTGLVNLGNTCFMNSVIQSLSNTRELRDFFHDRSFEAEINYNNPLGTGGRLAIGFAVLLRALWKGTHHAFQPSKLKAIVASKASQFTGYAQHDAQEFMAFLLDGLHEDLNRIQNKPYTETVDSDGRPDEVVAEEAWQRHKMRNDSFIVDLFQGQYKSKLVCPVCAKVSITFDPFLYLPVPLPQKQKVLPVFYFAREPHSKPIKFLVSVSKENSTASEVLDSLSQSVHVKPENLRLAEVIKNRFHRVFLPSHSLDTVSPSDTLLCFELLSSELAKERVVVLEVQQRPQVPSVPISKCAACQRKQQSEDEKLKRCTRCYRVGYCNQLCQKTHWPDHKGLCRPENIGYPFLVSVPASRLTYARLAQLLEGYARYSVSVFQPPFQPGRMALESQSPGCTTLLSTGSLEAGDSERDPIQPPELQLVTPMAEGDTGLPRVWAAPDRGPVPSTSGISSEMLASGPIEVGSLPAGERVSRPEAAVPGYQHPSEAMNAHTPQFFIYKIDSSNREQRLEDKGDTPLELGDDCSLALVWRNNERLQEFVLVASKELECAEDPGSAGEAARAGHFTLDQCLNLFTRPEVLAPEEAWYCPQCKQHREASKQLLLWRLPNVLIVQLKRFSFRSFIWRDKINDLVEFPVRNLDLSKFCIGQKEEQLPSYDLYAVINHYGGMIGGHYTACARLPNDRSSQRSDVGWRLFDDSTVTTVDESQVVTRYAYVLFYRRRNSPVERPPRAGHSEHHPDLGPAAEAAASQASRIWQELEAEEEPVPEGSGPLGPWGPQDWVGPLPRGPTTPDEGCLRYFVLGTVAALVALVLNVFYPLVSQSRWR
Outline: (§1)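 Average log2 ratios of fragment over vehicle were obtained by unpaired t-test from global-median-normalised Spectronaut label-free quantities. Proteins with ≥2 unique peptides were included. HEK293T lysate (495 µg per sample) was treated in triplicate with fragment at 200 µM or vehicle for 3 h, then with Biotin-Ahx-Ub-VS at 0.5 µM final for 1 h, and labelled DUBs were NeutrAvidin-enriched and run by diaPASEF LC-MS/MS.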

USP22 = target: T2, USP22 (UniProt Q9UPT9)
T2 sequence (whole entry): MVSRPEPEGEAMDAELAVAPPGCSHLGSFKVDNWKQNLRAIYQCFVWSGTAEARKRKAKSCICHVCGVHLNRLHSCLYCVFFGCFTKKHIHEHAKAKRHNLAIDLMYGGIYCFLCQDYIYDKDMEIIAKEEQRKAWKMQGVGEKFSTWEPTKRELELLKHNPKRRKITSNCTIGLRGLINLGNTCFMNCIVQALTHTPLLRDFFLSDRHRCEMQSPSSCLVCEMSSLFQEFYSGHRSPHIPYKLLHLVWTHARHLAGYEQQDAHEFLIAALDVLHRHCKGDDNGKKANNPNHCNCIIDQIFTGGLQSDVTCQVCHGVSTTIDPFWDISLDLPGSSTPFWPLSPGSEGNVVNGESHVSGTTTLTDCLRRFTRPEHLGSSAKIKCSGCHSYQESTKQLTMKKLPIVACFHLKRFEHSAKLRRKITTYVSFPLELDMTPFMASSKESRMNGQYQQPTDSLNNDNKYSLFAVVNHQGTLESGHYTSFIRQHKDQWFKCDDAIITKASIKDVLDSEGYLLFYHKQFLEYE
Outline: as §1

USP24 = USP24 (UniProt Q9UPU5)
Chain of USP24 (Q9UPU5 whole entry): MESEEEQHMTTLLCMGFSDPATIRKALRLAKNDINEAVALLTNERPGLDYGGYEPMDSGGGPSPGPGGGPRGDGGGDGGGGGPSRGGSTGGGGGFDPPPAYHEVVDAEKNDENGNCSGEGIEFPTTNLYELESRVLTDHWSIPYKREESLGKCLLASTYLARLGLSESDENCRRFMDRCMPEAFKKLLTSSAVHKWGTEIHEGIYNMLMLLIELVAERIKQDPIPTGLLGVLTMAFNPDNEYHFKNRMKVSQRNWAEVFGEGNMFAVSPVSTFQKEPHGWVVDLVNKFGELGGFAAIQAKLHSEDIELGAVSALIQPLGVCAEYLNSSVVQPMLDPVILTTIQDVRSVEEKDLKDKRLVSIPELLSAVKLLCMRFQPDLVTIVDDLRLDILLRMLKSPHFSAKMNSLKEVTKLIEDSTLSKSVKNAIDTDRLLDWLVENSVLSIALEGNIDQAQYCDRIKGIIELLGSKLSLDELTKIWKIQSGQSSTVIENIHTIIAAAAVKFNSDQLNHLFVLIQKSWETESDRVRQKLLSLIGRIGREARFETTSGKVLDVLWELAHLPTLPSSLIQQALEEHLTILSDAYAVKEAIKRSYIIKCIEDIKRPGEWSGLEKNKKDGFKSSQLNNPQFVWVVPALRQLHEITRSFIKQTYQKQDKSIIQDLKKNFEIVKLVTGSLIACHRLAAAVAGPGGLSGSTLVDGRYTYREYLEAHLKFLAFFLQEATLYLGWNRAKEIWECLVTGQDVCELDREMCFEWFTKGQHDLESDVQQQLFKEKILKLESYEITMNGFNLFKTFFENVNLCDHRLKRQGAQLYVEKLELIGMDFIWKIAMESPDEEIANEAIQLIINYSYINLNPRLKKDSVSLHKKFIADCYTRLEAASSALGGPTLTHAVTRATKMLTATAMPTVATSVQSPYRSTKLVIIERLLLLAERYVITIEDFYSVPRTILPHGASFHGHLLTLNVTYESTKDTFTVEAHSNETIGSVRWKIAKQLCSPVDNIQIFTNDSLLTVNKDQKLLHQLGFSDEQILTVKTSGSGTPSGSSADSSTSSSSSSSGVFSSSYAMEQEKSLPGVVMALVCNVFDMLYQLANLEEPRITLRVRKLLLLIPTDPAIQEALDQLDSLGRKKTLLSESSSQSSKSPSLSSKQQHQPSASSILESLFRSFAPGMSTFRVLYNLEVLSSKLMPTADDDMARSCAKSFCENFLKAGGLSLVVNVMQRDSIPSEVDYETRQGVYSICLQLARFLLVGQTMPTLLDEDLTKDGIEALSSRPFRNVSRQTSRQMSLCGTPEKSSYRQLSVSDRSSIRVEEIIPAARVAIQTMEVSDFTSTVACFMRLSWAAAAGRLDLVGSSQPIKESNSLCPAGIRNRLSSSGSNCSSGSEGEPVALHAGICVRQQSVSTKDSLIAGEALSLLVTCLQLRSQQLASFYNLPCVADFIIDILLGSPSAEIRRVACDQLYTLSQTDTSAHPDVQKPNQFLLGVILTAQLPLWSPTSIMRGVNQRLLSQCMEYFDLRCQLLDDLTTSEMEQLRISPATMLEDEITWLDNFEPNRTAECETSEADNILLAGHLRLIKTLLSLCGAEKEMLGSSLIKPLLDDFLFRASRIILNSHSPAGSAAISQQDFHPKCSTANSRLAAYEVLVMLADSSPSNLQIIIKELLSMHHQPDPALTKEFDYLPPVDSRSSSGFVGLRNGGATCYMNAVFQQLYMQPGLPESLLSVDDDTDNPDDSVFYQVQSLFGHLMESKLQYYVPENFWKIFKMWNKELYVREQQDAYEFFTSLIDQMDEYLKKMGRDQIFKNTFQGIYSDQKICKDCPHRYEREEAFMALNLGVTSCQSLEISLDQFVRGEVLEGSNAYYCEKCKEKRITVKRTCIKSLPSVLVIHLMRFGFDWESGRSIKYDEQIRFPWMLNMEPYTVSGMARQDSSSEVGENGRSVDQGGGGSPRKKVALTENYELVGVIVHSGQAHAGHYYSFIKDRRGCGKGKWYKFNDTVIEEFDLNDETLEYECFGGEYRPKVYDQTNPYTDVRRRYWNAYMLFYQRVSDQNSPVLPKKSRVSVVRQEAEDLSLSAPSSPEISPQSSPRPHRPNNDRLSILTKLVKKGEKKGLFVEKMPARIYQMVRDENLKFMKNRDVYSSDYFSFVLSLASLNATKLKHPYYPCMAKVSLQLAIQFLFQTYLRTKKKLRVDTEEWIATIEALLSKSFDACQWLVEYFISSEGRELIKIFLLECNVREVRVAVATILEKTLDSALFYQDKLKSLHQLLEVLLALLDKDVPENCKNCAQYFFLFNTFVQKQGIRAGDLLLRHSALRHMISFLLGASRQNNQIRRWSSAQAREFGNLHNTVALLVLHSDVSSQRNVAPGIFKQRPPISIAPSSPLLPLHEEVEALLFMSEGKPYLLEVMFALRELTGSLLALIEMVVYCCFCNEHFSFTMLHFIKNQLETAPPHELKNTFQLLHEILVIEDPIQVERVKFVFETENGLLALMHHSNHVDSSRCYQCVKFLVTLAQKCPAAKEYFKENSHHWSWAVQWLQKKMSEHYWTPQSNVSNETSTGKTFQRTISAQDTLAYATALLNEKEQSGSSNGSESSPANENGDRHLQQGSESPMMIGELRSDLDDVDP
Outline: as §1

USP25 = target: T3, USP25 (UniProt Q9UHP3)
T3 sequence (whole entry): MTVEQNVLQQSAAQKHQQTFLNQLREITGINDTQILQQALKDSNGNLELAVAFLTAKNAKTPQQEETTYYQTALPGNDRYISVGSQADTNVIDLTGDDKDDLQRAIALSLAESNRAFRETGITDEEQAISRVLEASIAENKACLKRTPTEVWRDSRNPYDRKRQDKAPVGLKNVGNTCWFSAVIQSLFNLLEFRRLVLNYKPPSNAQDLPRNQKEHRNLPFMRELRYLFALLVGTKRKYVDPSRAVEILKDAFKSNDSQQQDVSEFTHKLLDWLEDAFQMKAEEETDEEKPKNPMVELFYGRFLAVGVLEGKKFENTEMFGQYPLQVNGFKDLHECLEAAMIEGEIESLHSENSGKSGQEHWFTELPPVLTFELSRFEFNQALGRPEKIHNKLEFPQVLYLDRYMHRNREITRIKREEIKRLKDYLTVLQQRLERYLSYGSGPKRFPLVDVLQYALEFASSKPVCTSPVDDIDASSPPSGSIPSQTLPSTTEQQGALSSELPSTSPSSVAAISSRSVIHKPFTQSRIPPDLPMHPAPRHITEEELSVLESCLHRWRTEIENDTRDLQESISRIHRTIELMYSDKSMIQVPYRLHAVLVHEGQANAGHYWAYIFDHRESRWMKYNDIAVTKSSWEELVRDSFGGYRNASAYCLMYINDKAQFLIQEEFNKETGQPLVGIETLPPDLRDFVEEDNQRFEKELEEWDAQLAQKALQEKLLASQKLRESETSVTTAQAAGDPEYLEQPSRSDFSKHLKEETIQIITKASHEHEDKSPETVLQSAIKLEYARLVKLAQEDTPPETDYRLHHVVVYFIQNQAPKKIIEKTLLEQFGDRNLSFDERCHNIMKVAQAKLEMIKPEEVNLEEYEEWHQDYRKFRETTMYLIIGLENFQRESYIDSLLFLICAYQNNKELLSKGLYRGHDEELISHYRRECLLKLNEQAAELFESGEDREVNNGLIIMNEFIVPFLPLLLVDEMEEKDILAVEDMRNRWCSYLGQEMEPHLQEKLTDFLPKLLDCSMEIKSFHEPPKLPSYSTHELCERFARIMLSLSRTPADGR
Outline: as §1

USP28 = target: T4, USP28 (UniProt Q96RU2)
T4 sequence (whole entry): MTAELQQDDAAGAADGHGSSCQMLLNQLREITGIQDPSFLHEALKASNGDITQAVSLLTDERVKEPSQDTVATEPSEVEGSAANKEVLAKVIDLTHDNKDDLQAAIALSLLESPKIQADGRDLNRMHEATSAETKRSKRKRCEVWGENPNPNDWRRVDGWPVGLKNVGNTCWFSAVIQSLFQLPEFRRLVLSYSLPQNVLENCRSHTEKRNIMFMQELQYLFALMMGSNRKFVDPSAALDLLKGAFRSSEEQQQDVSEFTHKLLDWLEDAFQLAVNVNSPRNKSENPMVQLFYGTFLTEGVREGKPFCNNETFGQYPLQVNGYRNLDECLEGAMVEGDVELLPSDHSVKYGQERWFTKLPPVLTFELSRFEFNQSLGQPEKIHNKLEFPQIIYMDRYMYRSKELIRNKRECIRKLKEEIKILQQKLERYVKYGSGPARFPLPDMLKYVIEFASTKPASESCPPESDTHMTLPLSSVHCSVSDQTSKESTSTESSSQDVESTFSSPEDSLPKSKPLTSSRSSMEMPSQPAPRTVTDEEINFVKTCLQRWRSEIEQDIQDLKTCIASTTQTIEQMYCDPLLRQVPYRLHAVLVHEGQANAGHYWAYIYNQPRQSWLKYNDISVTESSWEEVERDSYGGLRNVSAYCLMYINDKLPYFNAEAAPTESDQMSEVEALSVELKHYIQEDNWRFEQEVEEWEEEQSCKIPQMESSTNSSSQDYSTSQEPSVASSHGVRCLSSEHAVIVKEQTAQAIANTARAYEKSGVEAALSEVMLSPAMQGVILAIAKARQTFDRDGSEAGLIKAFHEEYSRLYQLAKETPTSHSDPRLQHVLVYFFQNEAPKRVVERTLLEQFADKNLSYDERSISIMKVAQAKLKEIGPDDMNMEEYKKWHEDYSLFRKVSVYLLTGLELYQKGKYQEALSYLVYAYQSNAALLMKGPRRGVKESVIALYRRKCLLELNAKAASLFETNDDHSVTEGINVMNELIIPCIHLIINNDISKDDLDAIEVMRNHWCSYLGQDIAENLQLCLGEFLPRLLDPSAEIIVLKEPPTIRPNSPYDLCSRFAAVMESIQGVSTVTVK
Outline: as §1

Measured: log2 ratio of Biotin-Ahx-Ub-VS probe labelling

O=C(CCl)NC1CCN(C(=O)C2CCCCC2)CC1
inactive: USP19 0.0532 | USP22 0.324 | USP24 -0.169 | USP25 -0.158 | USP28 -0.257
